Assay results from PubChem BioAssay AID1159580 (chemical genetic matrix, 2015).
Where “and” joins values, the source holds several entries; their conditions need not be identical. Equal values may be shown once. About 2,000 (36%) of roughly 5,500 compounds were called active. Inconclusive results (about 18%) are left out. Rule as the data show it: active = normalized growth mostly below about 0.91 (no sharp cut-off); inconclusive = no clear call, values can overlap the other calls; inactive = mostly above about 0.92. Some of the results follow.

Experiment: chemical genetic growth profiling, strain panel (AID 1159580);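 also: tested at 20 µM; growth read once vehicle control cultures reached saturation at 30 °C; 1 = growth at the plate median or of vehicle wells; lower values mean less growth of the strain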
Conditions: growth OD

Measured: normalized growth

CCCCCCCCC(=O)NCc1ccc(O)c(OC)c1
inactive: S. cerevisiae deletion strains, locus YJR075W, strain HOC1, hits give low values 0.989 and 0.961 | S. cerevisiae deletion strains, locus YKL009W, strain mrt4, hits give low values 0.955 | S. cerevisiae deletion strains, locus YKL068W, hits give low values 0.986 | S. cerevisiae deletion strains, locus YKL085W, strain MDH1 (second series), hits give low values 0.987 | S. cerevisiae deletion strains, locus YKL085W, strain MDH1, hits give low values 0.987 | S. cerevisiae deletion strains, locus YKL160W, strain elf1, hits give low values 0.985 | S. cerevisiae deletion strains, locus YKL190W, strain CNB1, hits give low values 0.999 | S. cerevisiae deletion strains, locus YKR001C, strain vps1, hits give low values 0.983 | S. cerevisiae deletion strains, locus YKR026C, strain gcn3, hits give low values 0.979 | S. cerevisiae deletion strains, locus YKR091W, strain srl3, hits give low values 0.999 | S. cerevisiae deletion strains, locus YLL001W, strain dnm1, hits give low values 1 | S. cerevisiae deletion strains, locus YLL026W, hits give low values 1 | S. cerevisiae deletion strains, locus YLL041C, strain sdh2, hits give low values 1 | S. cerevisiae deletion strains, locus YLR027C, strain aat2, hits give low values 1.01 | S. cerevisiae deletion strains, locus YLR039C, strain RIC1, hits give low values 1 | S. cerevisiae deletion strains, locus YLR058C, strain SHM2, hits give low values 0.984 | S. cerevisiae deletion strains, locus YLR102C, strain apc9, hits give low values 0.987 | S. cerevisiae deletion strains, locus YLR113W, strain HOG1, hits give low values 1.01 | S. cerevisiae deletion strains, locus YLR221C, strain rsa3, hits give low values 1.01 | S. cerevisiae deletion strains, locus YLR258W, strain gsy2, hits give low values 0.989 | S. cerevisiae deletion strains, locus YLR262C, strain YPT6 (second series), hits give low values 1.02 | S. cerevisiae deletion strains, locus YLR262C, strain YPT6, hits give low values 1.01 | S. cerevisiae deletion strains, locus YLR268W, strain sec22, hits give low values 0.97 | S. cerevisiae deletion strains, locus YLR320W, strain mms22, hits give low values 0.997 | S. cerevisiae deletion strains, locus YLR330W, strain CHS5, hits give low values 0.985 | S. cerevisiae deletion strains, locus YLR342W, strain FKS1 (second series), hits give low values 0.966 | S. cerevisiae deletion strains, locus YLR342W, strain FKS1, hits give low values 1.03 | S. cerevisiae deletion strains, locus YLR357W, strain rsc2, hits give low values 1.12 | S. cerevisiae deletion strains, locus YLR370C, strain arc18, hits give low values 0.993 | S. cerevisiae deletion strains, locus YLR371W, strain rom2, hits give low values 0.985 | S. cerevisiae deletion strains, locus YLR384C, strain iki3, hits give low values 1 | S. cerevisiae deletion strains, locus YLR418C, strain cdc73, hits give low values 0.989 | S. cerevisiae deletion strains, locus YML016C, strain PPZ1, hits give low values 0.978 | S. cerevisiae deletion strains, locus YML032C, strain rad52, hits give low values 0.97 | S. cerevisiae deletion strains, locus YML120C, strain ndi1, hits give low values 0.992 | S. cerevisiae deletion strains, locus YML124C, strain tub3, hits give low values 0.975 | S. cerevisiae deletion strains, locus YMR058W, strain fet3, hits give low values 1 | S. cerevisiae deletion strains, locus YMR078C, strain ctf18, hits give low values 0.977 | S. cerevisiae deletion strains, locus YMR125W, strain sto1, hits give low values 1.05 | S. cerevisiae deletion strains, locus YMR129W, hits give low values 1.02 | S. cerevisiae deletion strains, locus YMR205C, strain PFK2, hits give low values 0.961 | S. cerevisiae deletion strains, locus YMR223W, strain ubp8, hits give low values 0.965 | S. cerevisiae deletion strains, locus YMR231W, strain pep5, hits give low values 1.01 | S. cerevisiae deletion strains, locus YMR263W, strain SAP30, hits give low values 0.998 | S. cerevisiae deletion strains, locus YMR307W, strain GAS1, hits give low values 1.07 and 0.979 | S. cerevisiae deletion strains, locus YNL067W, strain RPL9B, hits give low values 0.995 | S. cerevisiae deletion strains, locus YNL071W, strain lat1, hits give low values 0.976 | S. cerevisiae deletion strains, locus YNL128W, strain TEP1, hits give low values 0.999 and 0.969 | S. cerevisiae deletion strains, locus YNL153C, strain GIM3, hits give low values 0.997 | S. cerevisiae deletion strains, locus YNL175C, strain NOP13, hits give low values 0.972 | S. cerevisiae deletion strains, locus YNL183C, strain NPR1, hits give low values 0.93 | S. cerevisiae deletion strains, locus YNL197C, strain WHI3, hits give low values 0.963 | S. cerevisiae deletion strains, locus YNL209W, strain ssb2, hits give low values 0.995 | S. cerevisiae deletion strains, locus YNL224C, strain SQS1, hits give low values 0.984 | S. cerevisiae deletion strains, locus YNL233W, strain BNI4, hits give low values 0.988 | S. cerevisiae deletion strains, locus YNL248C, strain rpa49, hits give low values 1.06 | S. cerevisiae deletion strains, locus YNL250W, strain rad50, hits give low values 0.975 | S. cerevisiae deletion strains, locus YNL271C, strain bni1, hits give low values 0.983 | S. cerevisiae deletion strains, locus YNL298W, strain CLA4, hits give low values 0.966 | S. cerevisiae deletion strains, locus YNL307C, strain MCK1, hits give low values 0.955 | S. cerevisiae deletion strains, locus YNL322C, strain KRE1 (second series), hits give low values 0.998 | S. cerevisiae deletion strains, locus YNL322C, strain KRE1, hits give low values 0.994 and 0.983 | S. cerevisiae deletion strains, locus YNR049C, strain mso1, hits give low values 1.02 | S. cerevisiae deletion strains, locus YNR052C, strain pop2, hits give low values 0.992 | S. cerevisiae deletion strains, locus YOL006C, strain TOP1, hits give low values 0.927 | S. cerevisiae deletion strains, locus YOL012C, strain htz1 0.863 | S. cerevisiae deletion strains, locus YOL147C, strain pex11, hits give low values 0.991 | S. cerevisiae deletion strains, locus YOR001W, strain rrp6, hits give low values 1.01 | S. cerevisiae deletion strains, locus YOR061W, strain CKA2, hits give low values 0.988 | S. cerevisiae deletion strains, locus YOR069W, strain VPS5, hits give low values 0.983 | S. cerevisiae deletion strains, locus YOR070C, strain gyp1, hits give low values 0.982 | S. cerevisiae deletion strains, locus YOR080W, strain dia2, hits give low values 1.01 | S. cerevisiae deletion strains, locus YOR083W, strain WHI5 (second series), hits give low values 0.998 | S. cerevisiae deletion strains, locus YOR083W, strain WHI5, hits give low values 0.988 | S. cerevisiae deletion strains, locus YOR106W, strain vam3, hits give low values 1 | S. cerevisiae deletion strains, locus YOR136W, strain idh2, hits give low values 0.981 | S. cerevisiae deletion strains, locus YOR144C, strain elg1, hits give low values 0.989 | S. cerevisiae deletion strains, locus YOR184W, strain ser1, hits give low values 0.939 | S. cerevisiae deletion strains, locus YOR231W, strain MKK1, hits give low values 0.988 | S. cerevisiae deletion strains, locus YOR265W, strain rbl2, hits give low values 1.01 | S. cerevisiae deletion strains, locus YOR270C, strain vph1, hits give low values 0.969 | S. cerevisiae deletion strains, locus YOR290C, strain snf2, hits give low values 0.978 | S. cerevisiae deletion strains, locus YOR316C, strain cot1, hits give low values 0.98 | S. cerevisiae deletion strains, locus YPL051W, strain arl3, hits give low values 0.987 | S. cerevisiae deletion strains, locus YPL055C, strain LGE1, hits give low values 1.01 | S. cerevisiae deletion strains, locus YPL078C, strain atp4, hits give low values 0.969 | S. cerevisiae deletion strains, locus YPL106C, strain sse1, hits give low values 1.04 | S. cerevisiae deletion strains, locus YPL240C, strain hsp82, hits give low values 1 | S. cerevisiae deletion strains, locus YPL241C, strain CIN2, hits give low values 0.978 and 0.994 | S. cerevisiae deletion strains, locus YPL256C, strain CLN2, hits give low values 1 | S. cerevisiae deletion strains, locus YPR119W, strain clb2, hits give low values 0.989 | S. cerevisiae deletion strains, locus YPR141C, strain kar3, hits give low values 0.98 | S. cerevisiae deletion strains, locus YPR163C, strain tif3, hits give low values 0.989 | S. cerevisiae deletion strains, locus YPR167C, strain met16, hits give low values 0.986 | S. cerevisiae deletion strains, strain wtn01, hits give low values 0.984 | S. cerevisiae strains, strain wild type, hits give low values 1
